Reference: the supplement of paper PMC8728848
This is one part of a sample in which the strongest signals are shown more often than they occur.

Assays:
Test in all cases: glycan array binding signal (z-score within array); higher = stronger binding
Conditions in all cases: glycan notation: IUPAC condensed, linker removed
[1] = target: Fuc(a1-2)Gal(b1-3)GalNAc(b1-3)Gal
How it was run: (§1)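 Columns mapping to the same glycan were averaged after glycan names were converted to IUPAC-condensed notation. The data come from 3228 arrays in the Consortium for Functional Glycomics database, limited to those with an available protein sequence. Binding is reported as a within-array Z-score averaged across arrays of one protein sequence and across linkers.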

[2] = target: Fuc(a1-2)Gal(b1-3)GalNAc(b1-4)[Neu5Ac(a2-3)]Gal(b1-4)Glc
How it was run: as §1

Fuc(a1-2)Gal(b1-3)GlcNAc = target: Fuc(a1-2)Gal(b1-3)GlcNAc
How it was run: as §1

Fuc(a1-2)Gal(b1-4)Glc = target: Fuc(a1-2)Gal(b1-4)Glc
How it was run: as §1

[3] = target: Fuc(a1-2)[Gal(a1-3)]Gal(b1-4)GlcNAc
How it was run: as §1

[4] = target: Fuc(a1-2)[GalNAc(a1-3)]Gal(b1-4)Glc
How it was run: as §1

[5] = target: Fuc(a1-2)[GalNAc(a1-3)]Gal(b1-4)GlcNAc(b1-3)Gal(b1-4)GlcNAc(b1-3)Gal(b1-4)GlcNAc
How it was run: as §1

Fuc(a1-3)GlcNAc = target: Fuc(a1-3)GlcNAc
How it was run: as §1

[6] = target: Fuc(a1-3)[Gal(b1-4)]GlcNAc(b1-3)GalNAc
How it was run: as §1

Gal(a1-3)Gal(b1-3)Glc = target: Gal(a1-3)Gal(b1-3)Glc
How it was run: as §1

[7] = target: Gal(a1-3)Gal(b1-3)GlcNAc(b1-2)Man(a1-3)[Gal(a1-3)Gal(b1-3)GlcNAc(b1-2)Man(a1-6)]Man(b1-4)GlcNAc(b1-4)GlcNAc
How it was run: as §1

[8] = target: Gal(a1-3)Gal(b1-3)GlcNAc(b1-6)GalNAc
How it was run: as §1

Gal(a1-4)Gal(b1-4)Glc = target: Gal(a1-4)Gal(b1-4)Glc
How it was run: as §1

Gal(b1-3)Gal(b1-4)GlcNAc = target: Gal(b1-3)Gal(b1-4)GlcNAc
How it was run: as §1

[9] = target: Gal(b1-3)GalNAc(b1-4)[Neu5Ac(a2-3)]Gal(b1-4)Glc
How it was run: as §1

[10] = target: Gal(b1-3)GlcNAc(a1-6)Gal(b1-4)GlcNAc
How it was run: as §1

Gal(b1-3)GlcNAc(b1-2)Man = target: Gal(b1-3)GlcNAc(b1-2)Man
How it was run: as §1

[11] = target: Gal(b1-3)GlcNAc(b1-3)Gal(b1-4)GlcNAc(b1-6)[Gal(b1-3)GlcNAc(b1-3)]Gal(b1-4)Glc
How it was run: as §1

[12] = target: Gal(b1-3)[Fuc(a1-4)]GlcNAc(b1-3)Gal(b1-3)[Fuc(a1-4)]GlcNAc
How it was run: as §1

[13] = target: Gal(b1-4)GlcNAc(b1-2)Man(a1-3)[Gal(b1-4)GlcNAc(b1-2)Man(a1-6)][Gal(b1-4)GlcNAc(b1-4)]Man(b1-4)GlcNAc(b1-4)[Fuc(a1-6)]GlcNAc
How it was run: as §1

[14] = target: Gal(b1-4)GlcNAc(b1-2)Man(a1-3)[Man(a1-6)]Man(b1-4)GlcNAc(b1-4)GlcNAc
How it was run: as §1

[15] = target: Gal(b1-4)GlcNAc(b1-2)Man(a1-6)[GlcNAc(b1-2)Man(a1-3)]Man(b1-4)GlcNAc(b1-4)GlcNAc
How it was run: as §1

[16] = target: Gal(b1-4)GlcNAc(b1-2)[Gal(b1-4)GlcNAc(b1-6)]Man(a1-6)[GlcNAc(b1-4)][Gal(b1-4)GlcNAc(b1-2)Man(a1-3)]Man(b1-4)GlcNAc(b1-4)GlcNAc
How it was run: as §1

[17] = target: Gal(b1-4)GlcNAc(b1-3)[Gal(b1-4)GlcNAc(b1-6)]GalNAc
How it was run: as §1

Gal3S(b1-4)Glc = target: Gal3S(b1-4)Glc
How it was run: as §1

Gal3S6S(b1-4)GlcNAc = target: Gal3S6S(b1-4)GlcNAc
How it was run: as §1

Gal3S6S(b1-4)GlcNAc6S = target: Gal3S6S(b1-4)GlcNAc6S
How it was run: as §1

Glc(a1-6)Glc(a1-6)Glc = target: Glc(a1-6)Glc(a1-6)Glc
How it was run: as §1

Glc(b1-6)Glc = target: Glc(b1-6)Glc
How it was run: as §1

[18] = target: GlcNAc(a1-4)Gal(b1-3)GlcNAc
How it was run: as §1

[19] = target: GlcNAc(a1-4)Gal(b1-4)GlcNAc(b1-3)Gal(b1-4)GlcNAc
How it was run: as §1

[20] = target: GlcNAc(b1-3)Gal(b1-4)GlcNAc(b1-6)[GlcNAc(b1-3)]Gal(b1-4)GlcNAc
How it was run: as §1

[21] = target: GlcNAc(b1-3)[GlcNAc(b1-6)]GalNAc
How it was run: as §1

[22] = target: GlcNAc(b1-4)GlcNAc(b1-4)GlcNAc(b1-4)GlcNAc(b1-4)GlcNAc
How it was run: as §1

[23] = target: Man(a1-2)Man(a1-2)Man(a1-3)Man
How it was run: as §1

MurNAc(b1-4)GlcNAc = target: MurNAc(b1-4)GlcNAc
How it was run: as §1

[24] = target: Neu5Ac(a2-3)Gal(b1-3)GalNAc(b1-4)[Neu5Ac(a2-8)Neu5Ac(a2-3)]Gal(b1-4)Glc
How it was run: as §1

[25] = target: Neu5Ac(a2-3)Gal(b1-4)GlcNAc(b1-3)Gal(b1-4)GlcNAc(b1-3)[Neu5Ac(a2-3)Gal(b1-4)GlcNAc(b1-3)Gal(b1-4)GlcNAc(b1-6)]GalNAc
How it was run: as §1

[26] = target: Neu5Ac(a2-3)Gal(b1-4)GlcNAc(b1-3)[Neu5Ac(a2-3)Gal(b1-4)GlcNAc(b1-6)]GalNAc
How it was run: as §1

[27] = target: Neu5Ac(a2-3)Gal6S(b1-4)[Fuc(a1-3)]GlcNAc
How it was run: as §1

[28] = target: Neu5Ac(a2-6)Gal(b1-4)GlcNAc(b1-2)Man(a1-3)[Neu5Ac(a2-3)Gal(b1-4)GlcNAc(b1-2)Man(a1-6)]Man(b1-4)GlcNAc(b1-4)GlcNAc
How it was run: as §1

[29] = target: Neu5Ac(a2-6)Gal(b1-4)GlcNAc(b1-2)Man(a1-3)[Neu5Ac(a2-6)Gal(b1-4)GlcNAc(b1-2)Man(a1-6)]Man(b1-4)GlcNAc(b1-4)GlcNAc
How it was run: as §1

[30] = target: Neu5Ac(a2-6)Gal(b1-4)GlcNAc(b1-3)Gal(b1-4)GlcNAc(b1-3)GalNAc
How it was run: as §1

[31] = target: Neu5Ac(a2-6)Gal(b1-4)GlcNAc(b1-3)GalNAc
How it was run: as §1

[32] = target: Neu5Ac(a2-8)Neu5Ac(a2-3)Gal(b1-3)GalNAc(b1-4)[Neu5Ac(a2-3)]Gal(b1-4)Glc
How it was run: as §1

[33] = target: Neu5Ac(a2-8)Neu5Ac(a2-3)[Gal(b1-3)GalNAc(b1-4)]Gal(b1-4)Glc
How it was run: as §1

[34] = target: Neu5Ac(a2-8)Neu5Ac(a2-8)Neu5Ac(a2-3)[Gal(b1-3)GalNAc(b1-4)]Gal(b1-4)Glc
How it was run: as §1

[35] = target: Neu5Ac(a2-8)Neu5Gc(a2-3)Gal(b1-4)GlcNAc
How it was run: as §1

Neu5Gc(a2-3)Gal(b1-4)Glc = target: Neu5Gc(a2-3)Gal(b1-4)Glc
How it was run: as §1

[36] = target: Neu5Gc(a2-3)Gal(b1-4)[Fuc(a1-4)]GlcNAc
How it was run: as §1

B1: OVGAL11 (Ovis aries), AAF64320 (protein)
chain: MDSLPNPYLQSVSLTVCYMVKIKANLLSAFGKNPELQVDFGTGTGQGGNIPFRFWYCDGMVVMNTFTDGSWQKEEKVLTDAFVPGQPFELQFLVLEKEYQVFVKNKPICQFAHRLPLQSVKMLDVRGDIVLTSVDTL
For B1, the “glycan array binding signal (z-score)” value [1] was 1.72, the “glycan array binding signal (z-score)” value [2] was 6.31 and the “glycan array binding signal (z-score)” value (Fuc(a1-2)Gal(b1-3)GlcNAc) was -0.096. The “glycan array binding signal (z-score)” value (Fuc(a1-2)Gal(b1-4)Glc) was -0.057, the “glycan array binding signal (z-score)” value [3] was 0.2 and the “glycan array binding signal (z-score)” value [4] was 0.204. The “glycan array binding signal (z-score)” value [5] was -0.076, the “glycan array binding signal (z-score)” value (Fuc(a1-3)GlcNAc) was 4.51 and the “glycan array binding signal (z-score)” value [6] was -0.106. For the same binder, the “glycan array binding signal (z-score)” value (Gal(a1-3)Gal(b1-3)Glc) was -0.398, the “glycan array binding signal (z-score)” value [7] was -0.081 and the “glycan array binding signal (z-score)” value [8] was -0.082. The “glycan array binding signal (z-score)” value (Gal(a1-4)Gal(b1-4)Glc) was -0.104, the “glycan array binding signal (z-score)” value (Gal(b1-3)Gal(b1-4)GlcNAc) was -0.063 and the “glycan array binding signal (z-score)” value [9] was 1.62. The “glycan array binding signal (z-score)” value [10] was -0.11, the “glycan array binding signal (z-score)” value (Gal(b1-3)GlcNAc(b1-2)Man) was -0.023 and the “glycan array binding signal (z-score)” value [11] was -0.113. The “glycan array binding signal (z-score)” value [12] was -0.101, the “glycan array binding signal (z-score)” value [13] was -0.011 and the “glycan array binding signal (z-score)” value [14] was -0.086. For the same binder, the “glycan array binding signal (z-score)” value [15] was -0.094, the “glycan array binding signal (z-score)” value [16] was -0.095 and the “glycan array binding signal (z-score)” value [17] was 0.686. For the same binder, the “glycan array binding signal (z-score)” value (Gal3S(b1-4)Glc) was 0.199, the “glycan array binding signal (z-score)” value (Gal3S6S(b1-4)GlcNAc) was -0.175 and the “glycan array binding signal (z-score)” value (Gal3S6S(b1-4)GlcNAc6S) was 0.724. The “glycan array binding signal (z-score)” value (Glc(a1-6)Glc(a1-6)Glc) was -0.089, the “glycan array binding signal (z-score)” value (Glc(b1-6)Glc) was 0.568 and the “glycan array binding signal (z-score)” value [18] was -0.114. For the same binder, the “glycan array binding signal (z-score)” value [19] was -0.089, the “glycan array binding signal (z-score)” value [20] was -0.102 and the “glycan array binding signal (z-score)” value [21] was -0.084. The “glycan array binding signal (z-score)” value [22] was -0.316, the “glycan array binding signal (z-score)” value [23] was 4.38 and the “glycan array binding signal (z-score)” value (MurNAc(b1-4)GlcNAc) was -0.098. The “glycan array binding signal (z-score)” value [24] was -0.069, the “glycan array binding signal (z-score)” value [25] was -0.068 and the “glycan array binding signal (z-score)” value [26] was -0.097. For the same binder, the “glycan array binding signal (z-score)” value [27] was -0.219, the “glycan array binding signal (z-score)” value [28] was -0.08 and the “glycan array binding signal (z-score)” value [29] was -0.138. The “glycan array binding signal (z-score)” value [30] was -0.065, the “glycan array binding signal (z-score)” value [31] was -0.082 and the “glycan array binding signal (z-score)” value [32] was 1.75. The “glycan array binding signal (z-score)” value [33] was 13.5, the “glycan array binding signal (z-score)” value [34] was -0.044 and the “glycan array binding signal (z-score)” value [35] was 0.807. The “glycan array binding signal (z-score)” value (Neu5Gc(a2-3)Gal(b1-4)Glc) was -0.214 and the “glycan array binding signal (z-score)” value [36] was 0.714.
